Screening results deposited in PubChem BioAssay by several laboratories.
Rows were chosen to be rich in hits. Some 4.6% of all compounds tested hit in one or more screens of this group.
HSF1 inhib: HSF1 inhibition. AID 2098. NIH3T3-HGL HSE-luciferase, MG132-induced, luminescence 8 h; active compounds read low. 300,000 compounds, 0.77% hits. activity change, negative = inhibition, % at 7.5 µM (by protocol);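 active = more than half of replicate wells show activity change below -50%, luminescence cut by over half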;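 note: luciferase reports HSF-1 transcriptional activity via heat shock element; 0% = median of DMSO wells and -100% = zero luminescence signal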
AHR activator: human AHR activation. P35869. activation, % at 5 µM. 320,000 compounds, 2.5% hits. AHR-responsive luciferase reporter cells, luminescence; in the data active = activation above about 47%;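 note: 0% = vehicle wells and 100% = reference agonist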
GAA850 FXN act: frataxin GAA850 promoter activation; activation, % at 6 µM; HEK293 lucGAA850 FXN promoter luciferase reporter, 24 h; percent of 10 µM SAHA response; 360,000 compounds, 0.56% hits;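 active = activation above the average of all compounds screened plus 3 SD, cutoff fixed separately per campaign, cut at about 7.5% in these data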;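 note: 0% = DMSO wells and 100% = 10 µM SAHA wells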
HSF-1 act: increases HSF-1 driven luciferase reporter signal; NIH3T3-HGL HSF-1 luciferase reporter, MG132, 8 h; 100% = twice DMSO control signal; activation, % at 9 µM; 300,000 compounds, 1.7% hits; AID 504408;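 active = mean replicate activation of at least 50% with a set share of replicates each reaching 50%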;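 note: 0% = median of the neutral control wells and 100% = twice that signal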
GAA30 counter: counter-screen for GAA850 frataxin promoter activators: GAA30 promoter activation. activation, % at 6 µM. HEK293 lucGAA30 FXN promoter luciferase, 24 h; DMSO = 0%, 5 µM ipriflavone = 100%. 1,900 compounds, 66% hits. shares compounds with GAA850 FXN act;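 active = mean activation above the mean of solvent-only control wells plus 3 SD, cut at about 22% in these data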;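 note: counterscreen of GAA850 promoter hits where activity marks nonselective or luminescence artifacts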
FXN GAA850 conf: confirmation of GAA850 frataxin (FXN) promoter activators | shares compounds with GAA850 FXN act | HEK293 lucGAA850 FXN promoter luciferase reporter, 24 h; 100% = activation by SAHA | activation, % at 6 µM | 1,900 compounds, 86% hits | AID 588351;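 active = mean activation above a set limit taken from the primary screen, cut at about 8% in these data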;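 note: 0% = DMSO wells and 100% = 10 µM SAHA wells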
* = called active by the depositor; ? = inconclusive; . = not tested or not shown.

SMILES	HSF1 inhib	AHR activator	GAA850 FXN act	HSF-1 act	GAA30 counter	FXN GAA850 conf
O=C(N/N=C/c1ccc(OC(=O)c2ccco2)cc1)c1ccccn1	10	24	7.8*	36	115*	33*
COc1ccc(Br)cc1/C=N/NC(=O)CN1CCCCC1	3	11	-1	4	.	.
CCOC(=O)N1CCN(C(=O)c2cn(CC)c3ccc(S(=O)(=O)N4CCCC4)cc3c2=O)CC1	1	-2	2	22	.	.
Fc1ccccc1N=C1NN=C(c2ccccc2)CS1	-20	47	8.0*	-24	124*	41*
COc1ccc(CN(C2CCCCC2C)S(=O)(=O)c2ccc(S(=O)(=O)N(C)C)cc2)cc1OC (stereo unspecified)	1	2	1	0	.	.
CN(C)C(=O)CCC(=O)N1CCCC(C(=O)c2ccc3c4c(cccc24)CC3)C1 (stereo unspecified)	-5	3	10*	-8	44*	13*
CCOC(=O)c1[nH]c(C)c(C(=O)NCCN2CCOCC2)c1C	0	5	2	-1	.	.
CC(C)=CC(=O)NCCc1ccccc1	14	6	15*	28	75*	20*
COc1ccc(S(=O)(=O)Nc2ccccc2OC)cc1NC(=O)Cc1cccs1	-1	4	0	3	.	.
CC(C)(C)c1ccc2c(c1)C(=O)c1ccccc1C2=O	-3	46	7.9*	4	111*	38*
COc1ccc(/C=N/N(C)c2cc(=O)n(C)c(=O)[nH]2)cc1OC	-4	20	5	12	.	.
Clc1ccc(N=C2SCC3CCCCN23)cc1 (stereo unspecified)	14	0	8.2*	20	99*	42*
COc1cc2c(cc1OC)-c1cc(NC3CCCCCC3)nc(=O)n1CC2	0	2	12*	-5	26*	12*
Cc1ccc(Nc2c(-c3ccc(C)o3)nc3cnccn23)cc1	26	18	4	18	.	.
COc1cc2c(cc1OC)-c1cc(Nc3ccccc3Br)nc(=O)n1CC2	-6	3	9.2*	9	18	16*
COc1ccc(C)cc1S(=O)(=O)NCCC1=CCCCC1	4	1	-2	2	.	.
COCCNc1nnc(SC(C)C(=O)Nc2ccc(-c3nc4ccc(C)cc4s3)cc2)s1 (stereo unspecified)	-2	6	8.8*	4	74*	29*
CSc1nsc(SC)c1C(=O)Nc1ccc(C)cc1	3	33	4	8	.	.
COc1ccccc1NC(=O)CCS(=O)(=O)c1ccc2c(c1)oc(=O)n2C	-14	0	0	-12	.	.
CCCCCc1ccc(-c2nnc(N)s2)cc1	32	7	7.8*	?	78*	21*
O=[N+]([O-])c1ccc(C2=CSC3=NCCN23)cc1	4	1	3	-7	.	.
O=C(NC(Cc1ccccc1)C(=O)O)/C(=C\c1ccco1)NC(=O)c1ccccc1 (stereo unspecified)	-6	5	1	4	.	.
Cc1ccc(C(=O)Nc2cnc3ccccn3c2=O)cc1	21	21	8.3*	37	100*	31*
CC(C)(C)OC(=O)CC(S(=O)(=O)c1ccccc1)S(=O)(=O)c1ccccc1	.	.	18*	.	-20	42*
COc1cc2c(cc1OC)/C(=C/C(=O)c1ccc(C)cc1)NCC2	-80*	.	8.2*	-83	37*	24*
SMILES	HSF1 inhib	AHR activator	GAA850 FXN act	HSF-1 act	GAA30 counter	FXN GAA850 conf
C=CCN=c1scc(C)n1/N=C/c1ccc(O)c(O)c1	-12	45	10*	6	63*	28*
CC[C@@]12C(=O)N(c3cccc(Br)c3)C(=O)N1[C@H](c1ccc(Cl)cc1)[C@@H]1C(=O)N(C3CCCCC3)C(=O)[C@@H]12	3	3	11*	-12	6	15*
COc1cc(Nc2nc3ccccc3n3nnnc23)cc(OC)c1OC	-5	25	17*	10	33*	9.5*
CN(c1ccc(C(=O)NCCSC(C)(C)C)cc1)S(C)(=O)=O	9	20	8.1*	21	104*	30*
CCCn1c(C(C)Nc2nc(-c3ccc(C)cc3)cs2)nc2cc(Cl)c(Cl)cc21 (stereo unspecified)	2	14	0	-2	.	.
CC(C)C(=O)N1CCN(c2ccccc2NC(=O)c2ccc(C#N)cc2F)CC1	-6	32	1	-10	.	.
Clc1ccccc1-c1nc(/C=N/N2CCOCC2)c2ccccn12	-6	13	2	11	.	.
